According to PubChem BioAssay (NCI):
The panel holds about 83,000 compounds, 20% with a hit somewhere; the sample as a whole holds those more often.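 Negative percent growth values reflect cell death: -40 means 40% of the cells present at the start died, and -100 means all died.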 Active and inactive are the calls of the source.

What follows are molecules tested on ACHN renal (assay: NCI-60 one-dose screen, 48 h (100 = growth as untreated, 0 = no growth, -100 = all killed)). Settings: 10 µM.
Description: Growth inhibition of the ACHN human tumor cell line is measured as a screen for anti-cancer activity. Cells are grown in 96 well plates and exposed to the test compound for 48 hours. Compounds are tested at a single concentration, which is 10^-5 M for most compounds. The reported endpoint is percent growth (GI% or GIPRCNT), where numbers from 0 - 100% represent growth inhibition, and numbers from -100% - 0 represent cell death. For example, a value of 40 represents 60% growth inhibition. A value of 0 means no net growth occurred over the course of the experiment. A value of -40 indicates 40% of cells at the beginning of the experiment died by the end of the experiment. A value of -100 means all cells are dead at the end of the experiment.
NCI-60 Human Tumor Cell Lines Screen was performed using the standard one-dose NCI protocol, which is described in more detail at https://dtp.cancer.gov/discovery_development/nci-60/default.htm.
Compounds with GIPRCNT values below 10 were considered active. Activity score was based on GIPRCNT using the following formula: […]
Score is 0 for GIPRCNT values of 100 or above, 50 for GIPRCNT values of 0, and 100 for GIPRCNT values of -100.

Structure (SMILES)	growth
COc1cccc(O)c1/C=C1\SCc2cc3c(OC)cccc3[o+]c21	104% (inactive)
Cn1cc(-c2cc3nc(-c4c[nH]c5ccccc45)cc(N)n3n2)c2cc(Cl)ccc21	-100% (active)
COc1cc(Nc2nc(O)c(/C=C3\C=Nc4ccccc43)s2)cc(OC)c1OC	-2.09% (active)
Cc1ccc2c(c1)C(=O)/C(=C/c1ccc([N+](=O)[O-])cc1)S2	102% (inactive)
COc1cccc(C(=O)CSc2nc(-c3ccc(OCc4ccccc4)c(OC)c3)c(C#N)c(=O)[nH]2)c1	99.9% (inactive)
COc1cc(C2CC(c3ccccc3)=Nc3c(N)nc(N)nc3N2)ccc1Oc1nc(NCCO)nc(N2CCOCC2)n1 (stereo not given)	103% (inactive)
COc1ccc(OC)c(-n2cc(C#N)c(N)c2C(=O)c2ccc(Cl)cc2Cl)c1	53.3% (inactive)
COc1ccc(C2OC[C@@]3(C)C4CC[C@]5(C)C(CC=C6C7CC(C)(C)CC[C@]7(C(=O)O)CC[C@]65C)[C@@]4(C)C[C@@H](O)[C@@H]3O2)cc1 (stereo not given in full)	56.8% (inactive)
O=[N+]([O-])c1cccc(-c2nnc3c(/C=C/c4ccccc4O)nc4ccccc4n23)c1	35.8% (inactive)
COc1ccc(C2c3sc4ccc(C)cc4c3Oc3nc[nH]c(=O)c32)cc1 (stereo not given)	106% (inactive)
Cn1cc(/C=C(/SS/C(=C/c2cn(C)c3cccc(C(=O)O)c23)C(=O)O)C(=O)O)c2c(C(=O)O)cccc21	110% (inactive)
O=C(CSc1nc2ccccc2c(=O)n1-c1ccc(Cl)cc1)Nc1ccc(-c2nc3ccc([N+](=O)[O-])cc3[nH]2)cc1	45.5% (inactive)
Cc1ccc2sc3c(c2c1)Oc1nc[nH]c(=O)c1C3c1cccc(F)c1 (stereo not given)	97% (inactive)
O=C(CC(=O)Nc1ccc(Oc2ncnc3scc(Nc4n[nH]c(=S)s4)c23)cc1)Nc1ccc(Br)cc1	106% (inactive)
Cn1cc(-c2nnc(N)nc2-c2c[nH]c3ccc(F)cc23)c2cc(Br)cnc21	47% (inactive)
C#C[C@]1(O)CC[C@H]2[C@@H]3CC=C4c5sc(Nc6ccc(C(F)(F)F)cn6)nc5CC[C@]4(C)[C@H]3CC[C@@]21C	0.62% (active)
C#C[C@]1(O)CC[C@H]2[C@@H]3CC=C4c5sc(Nc6cc(C)cc(C)n6)nc5CC[C@]4(C)[C@H]3CC[C@@]21C	7.43% (active)
O=C(CSc1nc2ccccc2c(=O)n1-c1ccc(Cl)cc1)Nc1ccc(-c2nc3ccccc3[nH]2)cc1	3.26% (active)
CC1[C@H]2[C@H](C[C@H]3[C@@H]4CC=C5c6sc(Nc7cccc(Cl)n7)nc6CC[C@]5(C)[C@H]4CC[C@@]32C)O[C@]12CC[C@@H](C)CO2 (stereo not given in full)	96.4% (inactive)
COc1cc(-c2nc3ccc(C)cc3[nH]2)ccc1OCc1nnc(-c2ccccc2Br)o1	76.6% (inactive)

Structure (SMILES)	growth
CC(C)(C)c1cc(/C=C2\S/C(=N/c3ncn[nH]3)NC2=O)cc(C(C)(C)C)c1O	18.2% (inactive)
CCOC(=O)c1ccc(NC(=O)CSC(CC(=O)c2sc(Nc3ccccn3)nc2C)c2ccccc2F)cc1 (stereo not given)	12.1% (inactive)
COc1ccc(C(=O)COc2ccc(NC(=O)Nc3ccccc3)cc2)cc1	98% (inactive)
O=C(CC(=O)Nc1ccc(Oc2ncnc3scc(Nc4n[nH]c(=S)s4)c23)cc1)Nc1ccc(Cl)cc1	77.4% (inactive)
Cc1cc(N=C2NC(=O)/C(=C/c3cc(C(C)(C)C)c(O)c(C(C)(C)C)c3)S2)n[nH]1	14% (inactive)
Cn1cc(-c2nnc(N)nc2-c2c[nH]c3ccccc23)c2cc(Br)cnc21	39.7% (inactive)
COc1ccc(-n2c(SCC(=O)NNS(=O)(=O)c3ccccc3)nc3ccc(Cl)cc3c2=O)cc1	-8.76% (active)
COc1cc2oc(-c3cccc(C(=O)Nc4ccc(Cl)cc4)c3)cc(=O)c2c(OCCNC(=O)[C@@H](N)CO)c1OC	99.4% (inactive)
O=C1NC2C=CC=CC2/C1=C1/SC(=S)N(C2CC(=O)N(c3ccc(Br)cc3)C2=O)C1=O (stereo not given)	94.1% (inactive)
COc1cc2oc(-c3cccc(C(=O)Nc4ccc(Cl)cc4)c3)cc(=O)c2c(OCCN)c1OC	-92.5% (active)
C#CCOc1cc(N(CC)CC)ccc1C(C(=O)NC(C)(C)C)N(C(=O)C1CCc2cc(F)ccc2O1)c1ccc(F)cc1F (stereo not given)	24.7% (inactive)
O=C(Nc1ccc(Oc2ncnc3scc(Nc4n[nH]c(=S)s4)c23)cc1)C1(C(=O)Nc2cccc(C(F)(F)F)c2)CC1	95.6% (inactive)
Cc1ccc(S(=O)(=O)N2CCN(S(=O)(=O)c3oc(-c4ccccc4)nc3C#N)CC2)cc1	69.4% (inactive)
O=C1NC(=S)S/C1=C\c1cn(-c2ccccc2)nc1-c1ccc([N+](=O)[O-])cc1	12.6% (inactive)
O=C(Nc1ccc(OCC(=O)c2ccc(Cl)cc2)cc1)Nc1ccc(Cl)c(C(F)(F)F)c1	16.8% (inactive)
Cc1cc(N=C2NC(=O)S/C2=C\c2ccc(F)cc2)n[nH]1	27.4% (inactive)
Cc1ccc2c(c1)C(=O)/C(=C/c1c[nH]c3ccccc13)S2	58.2% (inactive)
O=C(CN1CCN(c2ncnc3c2cnn3-c2ccccc2)CC1)Nc1ccc(Br)cc1	-88.1% (active)
Fc1ccc(-c2csc(Nc3cccc(Nc4nc(-c5ccc(F)cc5)cs4)c3)n2)cc1	51.8% (inactive)
Nc1nnc(-c2c[nH]c3ncc(Br)cc23)c(-c2c[nH]c3ccc(Br)cc23)n1	37.3% (inactive)
